From PubChem BioAssay come the findings set out here.

The nature of assay [1]: small molecules captured by biotinylated probe aFSTL3 – biochemical, small-molecule microarray, fluorescence 635/667, stem cell growth factor project, primary screen (AID 1064).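 Also: measures binding of the biotinylated anti-FSTL3 antibody to printed compounds.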 The note with it: higher = more signal.
Assay [2] is described as follows: binders from COS7 lysate, DM2A8 probe, primary screen, torsin A project, cell lysate, small-molecule microarray, fluorescence 635/667 (AID 1065). The note with it: higher = more signal, COS7 lysate expressing mutant human TOR1A.
The nature of assay [3]: small molecules captured by biotinylated probe aFGF2 – biochemical, small-molecule microarray, fluorescence 635/667, stem cell growth factor project, primary screen (AID 1067).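 Also: measures binding of biotinylated aFGF2 protein to printed compounds on slides; z-score merges feature fluorescence and signal-to-noise across triplicate slides.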 The note with it: higher = more signal.
A short description of assay [4]: small molecules captured by biotinylated probe aFGF10 – biochemical, small-molecule microarray, fluorescence 635/667, stem cell growth factor project, primary screen (AID 1071).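 Also: score merges 667 nm spot intensity and signal to noise from triplicate slides.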 The note with it: higher = more signal.
For assay [5], the target named is Neurogenic locus notch homolog protein 2 (Homo sapiens) (UniProt Q04721). The assay is described as follows: small molecules binding Notch2 protein – biochemical, small-molecule microarray, 635 nm fluorescence, stem cell growth factors, primary screen (AID 1073). The note with it: higher = more signal.
For assay [6], the target named is Pro-neuregulin-1, membrane-bound isoform (Homo sapiens) (UniProt Q02297). Nature of the assay: small molecules binding neuregulin-1 protein – biochemical, small-molecule microarray, fluorescence 635/667, psychiatric disease protein project, primary screen (AID 1075).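 Also: score combines 667 nm spot fluorescence with signal to noise.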 The note with it: NRG1 binding, 635 nm fluorescence, higher = more signal.
The subject of assay [7] is Neuregulin-1 EGF-like domain. The assay is described as follows: small molecules binding NRG1 EGF domain – biochemical, small-molecule microarray, 635 nm fluorescence, primary screen (AID 1081).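 Also: binding of the protein to compounds printed on small-molecule microarray slides.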 The note with it: higher = more signal.
A short description of assay [8]: FRG1 expression reporter modulators in myotubes – cell-based, C2C12 myotubes, firefly/Renilla luciferase, luminescence, FRG1 inhibition for FSHD, primary screen (AID 1084). The note with it: FRG1 promoter luciferase, higher = more signal, called active from +8 up or from −8 down.
A short description of assay [9]: small molecules captured by biotinylated probe aFST – biochemical, small-molecule microarray, fluorescence 635/667, stem cell growth factor project, primary screen (AID 1086).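 Also: score merges 667 nm fluorescence with signal-to-noise of each printed compound spot.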 The note with it: higher = more signal.
A short description of assay [10]: binders of probe aHhip on microarray, primary screen, stem cell growth factor project, biochemical, small-molecule microarray, fluorescence 635/667 (AID 1087).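 Also: score merges spot fluorescence at 667nm with spot signal to noise ratio.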 The note with it: higher = more signal.
For assay [11], the system named is PRMT1 (protein arginine N-methyltransferase 1). The assay is described as follows: small molecules binding arginine methyltransferase PRMT1 – biochemical, small-molecule microarray, 635 nm fluorescence, primary screen (AID 1088).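 Also: binding of Prmt1 protein to compounds spotted on small-molecule microarray slides.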 The note with it: higher = more signal.
Assay [12] in a line: growth effects on S. cerevisiae YJM789 – YJM789 clinical isolate, OD600, 24 h, basal, primary screen (AID 1089).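 Also: growth of clinical yeast isolate S. cerevisiae YJM 789 seeded 1000 cells per well; test concentration not given here.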 The note with it: higher = more signal, called active from +8 up or from −8 down.
Assay [13] in a line: S. pombe growth modifiers, basal conditions – strain 972, OD600, 24 h, no modulator, primary screen (AID 1090).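 Also: basal condition with compound alone and no growth modifier present; test concentration not given here.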 The note with it: S. pombe 972 growth, higher = more signal, called active from +8 up or from −8 down.
Assay [14] is described as follows: budding yeast growth modifiers under rapamycin – strain BY4716, OD600, 96 h, primary screen (AID 1091). Also: test concentration not given here. The note with it: S. cerevisiae BY4716 + rapamycin, higher = more signal, called active from +8 up or from −8 down.
For assay [15], the target named is Torsin-1A-interacting protein 2 (Homo sapiens) (UniProt Q8NFQ8). The assay is described as follows: small molecules binding lysate-expressed LULL1 – cell lysate, human LULL1 lysate, 635/667 nm fluorescence, primary screen (AID 1092).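 Also: score merges per-feature 667 nm fluorescence with signal-to-noise.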 The note with it: small-molecule microarray, hLULL1 lysate binding, 635 nm fluorescence; higher = more signal.
The nature of assay [16]: optical density change of DRC41 E. coli – strain DRC41, OD650, 24 h, E. coli filamentation project, primary screen (AID 1093).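 Also: MC1000 strain lacking acrAB efflux and sulA so SOS filamentation is blocked; test concentration not given here.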 The note with it: E. coli DRC41 growth, higher = more signal, called active from +8 up or from −8 down.
The nature of assay [17]: probe aLefty2 binding to arrayed compounds – biochemical, biotinylated probe, 635/667 nm fluorescence, primary screen (AID 1094).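 Also: score merges spot fluorescence near 667 nm with spot signal-to-noise ratio.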 The note with it: small-molecule microarray, higher = more signal.
In assay [18] the test system is Noggin (protein binding on small-molecule microarray). Nature of the assay: small molecules binding Noggin protein – biochemical, 635/667 nm fluorescence, primary screen (AID 1095).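 Also: score merges 667 nm feature fluorescence with signal to noise over triplicate slides.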 The note with it: 635 nm fluorescence, higher = more signal.
Assay [19] has as its target Neurogenic locus notch homolog protein 3 (Homo sapiens) (UniProt Q9UM47). The assay is described as follows: small molecules binding NOTCH3 protein – biochemical, 635/667 nm fluorescence, primary screen (AID 1096). The note with it: small-molecule microarray, 635 nm fluorescence, higher = more signal.
Assay [20] in a line: probe aEGFR binding to arrayed compounds – biochemical, biotinylated probe, 635/667 nm fluorescence, primary screen (AID 1097).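 Also: probe is a biotinylated anti-EGFR antibody binding compounds printed on slides; score combines fluorescence near 667 nm and signal to noise of each spot.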 The note with it: small-molecule microarray, higher = more signal.

The source made the active and inactive calls.

Chain of Neurogenic locus notch homolog protein 2 (Homo sapiens) (Q04721 whole entry, looked up, canonical isoform): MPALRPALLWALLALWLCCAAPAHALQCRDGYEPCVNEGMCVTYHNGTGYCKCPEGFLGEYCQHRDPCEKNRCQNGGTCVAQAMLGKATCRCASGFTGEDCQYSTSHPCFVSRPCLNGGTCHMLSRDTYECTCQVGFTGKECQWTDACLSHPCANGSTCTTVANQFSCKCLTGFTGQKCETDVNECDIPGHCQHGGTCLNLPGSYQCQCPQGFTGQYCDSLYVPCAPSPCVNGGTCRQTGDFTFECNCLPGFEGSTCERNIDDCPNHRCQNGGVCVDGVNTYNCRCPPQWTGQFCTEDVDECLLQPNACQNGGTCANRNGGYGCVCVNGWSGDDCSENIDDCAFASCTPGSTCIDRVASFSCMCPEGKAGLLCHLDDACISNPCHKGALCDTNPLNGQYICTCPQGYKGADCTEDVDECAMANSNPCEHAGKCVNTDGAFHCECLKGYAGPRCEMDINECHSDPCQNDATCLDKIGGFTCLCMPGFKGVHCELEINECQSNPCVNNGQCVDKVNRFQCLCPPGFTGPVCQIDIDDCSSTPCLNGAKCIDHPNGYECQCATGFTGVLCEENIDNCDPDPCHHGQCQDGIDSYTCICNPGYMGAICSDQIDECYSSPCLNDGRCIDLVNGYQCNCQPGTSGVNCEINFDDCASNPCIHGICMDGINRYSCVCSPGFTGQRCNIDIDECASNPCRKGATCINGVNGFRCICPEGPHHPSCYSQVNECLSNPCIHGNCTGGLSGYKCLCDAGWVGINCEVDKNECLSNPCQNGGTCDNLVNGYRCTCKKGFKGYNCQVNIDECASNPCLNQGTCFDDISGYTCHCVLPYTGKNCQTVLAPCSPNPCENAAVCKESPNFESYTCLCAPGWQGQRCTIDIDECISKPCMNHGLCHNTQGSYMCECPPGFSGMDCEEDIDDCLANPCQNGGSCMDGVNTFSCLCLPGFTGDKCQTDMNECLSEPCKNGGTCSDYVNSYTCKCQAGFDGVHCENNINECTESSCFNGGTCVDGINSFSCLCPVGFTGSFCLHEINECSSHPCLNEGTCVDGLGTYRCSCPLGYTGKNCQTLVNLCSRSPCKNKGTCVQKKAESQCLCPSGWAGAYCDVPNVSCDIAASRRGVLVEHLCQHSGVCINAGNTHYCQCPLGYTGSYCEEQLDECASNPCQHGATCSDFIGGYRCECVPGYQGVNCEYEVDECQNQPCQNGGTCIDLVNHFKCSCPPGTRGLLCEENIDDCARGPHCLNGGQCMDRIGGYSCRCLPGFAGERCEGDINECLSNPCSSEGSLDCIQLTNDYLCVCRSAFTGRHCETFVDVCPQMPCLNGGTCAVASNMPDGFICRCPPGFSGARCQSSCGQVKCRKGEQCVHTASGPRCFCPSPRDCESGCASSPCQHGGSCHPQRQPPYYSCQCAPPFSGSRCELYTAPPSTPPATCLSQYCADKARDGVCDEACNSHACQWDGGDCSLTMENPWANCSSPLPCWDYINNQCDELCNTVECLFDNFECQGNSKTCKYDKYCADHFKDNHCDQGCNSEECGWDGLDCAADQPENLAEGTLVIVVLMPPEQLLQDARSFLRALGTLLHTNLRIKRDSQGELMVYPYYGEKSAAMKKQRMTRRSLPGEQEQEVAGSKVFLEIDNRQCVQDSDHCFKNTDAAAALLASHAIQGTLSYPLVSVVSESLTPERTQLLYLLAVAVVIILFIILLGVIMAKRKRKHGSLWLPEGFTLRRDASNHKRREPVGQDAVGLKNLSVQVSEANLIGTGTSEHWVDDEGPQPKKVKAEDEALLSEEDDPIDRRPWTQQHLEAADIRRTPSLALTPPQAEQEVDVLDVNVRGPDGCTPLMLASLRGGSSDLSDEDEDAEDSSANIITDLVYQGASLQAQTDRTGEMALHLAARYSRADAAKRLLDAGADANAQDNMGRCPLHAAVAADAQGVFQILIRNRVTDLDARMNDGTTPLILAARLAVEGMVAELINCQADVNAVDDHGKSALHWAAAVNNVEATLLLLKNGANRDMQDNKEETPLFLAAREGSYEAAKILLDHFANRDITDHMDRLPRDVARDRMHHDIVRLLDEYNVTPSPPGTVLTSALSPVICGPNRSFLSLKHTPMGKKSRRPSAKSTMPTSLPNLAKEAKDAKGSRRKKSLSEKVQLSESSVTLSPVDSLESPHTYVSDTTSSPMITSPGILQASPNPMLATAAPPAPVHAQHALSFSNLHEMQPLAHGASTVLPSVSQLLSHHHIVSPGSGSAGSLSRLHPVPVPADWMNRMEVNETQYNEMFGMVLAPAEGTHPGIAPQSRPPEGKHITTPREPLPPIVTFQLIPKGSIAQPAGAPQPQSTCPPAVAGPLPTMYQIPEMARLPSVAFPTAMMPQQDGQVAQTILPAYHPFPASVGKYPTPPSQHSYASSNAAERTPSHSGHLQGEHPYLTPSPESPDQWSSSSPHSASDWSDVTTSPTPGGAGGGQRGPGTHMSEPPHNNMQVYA
Chain of Neurogenic locus notch homolog protein 3 (Homo sapiens) (Q9UM47 whole entry, looked up): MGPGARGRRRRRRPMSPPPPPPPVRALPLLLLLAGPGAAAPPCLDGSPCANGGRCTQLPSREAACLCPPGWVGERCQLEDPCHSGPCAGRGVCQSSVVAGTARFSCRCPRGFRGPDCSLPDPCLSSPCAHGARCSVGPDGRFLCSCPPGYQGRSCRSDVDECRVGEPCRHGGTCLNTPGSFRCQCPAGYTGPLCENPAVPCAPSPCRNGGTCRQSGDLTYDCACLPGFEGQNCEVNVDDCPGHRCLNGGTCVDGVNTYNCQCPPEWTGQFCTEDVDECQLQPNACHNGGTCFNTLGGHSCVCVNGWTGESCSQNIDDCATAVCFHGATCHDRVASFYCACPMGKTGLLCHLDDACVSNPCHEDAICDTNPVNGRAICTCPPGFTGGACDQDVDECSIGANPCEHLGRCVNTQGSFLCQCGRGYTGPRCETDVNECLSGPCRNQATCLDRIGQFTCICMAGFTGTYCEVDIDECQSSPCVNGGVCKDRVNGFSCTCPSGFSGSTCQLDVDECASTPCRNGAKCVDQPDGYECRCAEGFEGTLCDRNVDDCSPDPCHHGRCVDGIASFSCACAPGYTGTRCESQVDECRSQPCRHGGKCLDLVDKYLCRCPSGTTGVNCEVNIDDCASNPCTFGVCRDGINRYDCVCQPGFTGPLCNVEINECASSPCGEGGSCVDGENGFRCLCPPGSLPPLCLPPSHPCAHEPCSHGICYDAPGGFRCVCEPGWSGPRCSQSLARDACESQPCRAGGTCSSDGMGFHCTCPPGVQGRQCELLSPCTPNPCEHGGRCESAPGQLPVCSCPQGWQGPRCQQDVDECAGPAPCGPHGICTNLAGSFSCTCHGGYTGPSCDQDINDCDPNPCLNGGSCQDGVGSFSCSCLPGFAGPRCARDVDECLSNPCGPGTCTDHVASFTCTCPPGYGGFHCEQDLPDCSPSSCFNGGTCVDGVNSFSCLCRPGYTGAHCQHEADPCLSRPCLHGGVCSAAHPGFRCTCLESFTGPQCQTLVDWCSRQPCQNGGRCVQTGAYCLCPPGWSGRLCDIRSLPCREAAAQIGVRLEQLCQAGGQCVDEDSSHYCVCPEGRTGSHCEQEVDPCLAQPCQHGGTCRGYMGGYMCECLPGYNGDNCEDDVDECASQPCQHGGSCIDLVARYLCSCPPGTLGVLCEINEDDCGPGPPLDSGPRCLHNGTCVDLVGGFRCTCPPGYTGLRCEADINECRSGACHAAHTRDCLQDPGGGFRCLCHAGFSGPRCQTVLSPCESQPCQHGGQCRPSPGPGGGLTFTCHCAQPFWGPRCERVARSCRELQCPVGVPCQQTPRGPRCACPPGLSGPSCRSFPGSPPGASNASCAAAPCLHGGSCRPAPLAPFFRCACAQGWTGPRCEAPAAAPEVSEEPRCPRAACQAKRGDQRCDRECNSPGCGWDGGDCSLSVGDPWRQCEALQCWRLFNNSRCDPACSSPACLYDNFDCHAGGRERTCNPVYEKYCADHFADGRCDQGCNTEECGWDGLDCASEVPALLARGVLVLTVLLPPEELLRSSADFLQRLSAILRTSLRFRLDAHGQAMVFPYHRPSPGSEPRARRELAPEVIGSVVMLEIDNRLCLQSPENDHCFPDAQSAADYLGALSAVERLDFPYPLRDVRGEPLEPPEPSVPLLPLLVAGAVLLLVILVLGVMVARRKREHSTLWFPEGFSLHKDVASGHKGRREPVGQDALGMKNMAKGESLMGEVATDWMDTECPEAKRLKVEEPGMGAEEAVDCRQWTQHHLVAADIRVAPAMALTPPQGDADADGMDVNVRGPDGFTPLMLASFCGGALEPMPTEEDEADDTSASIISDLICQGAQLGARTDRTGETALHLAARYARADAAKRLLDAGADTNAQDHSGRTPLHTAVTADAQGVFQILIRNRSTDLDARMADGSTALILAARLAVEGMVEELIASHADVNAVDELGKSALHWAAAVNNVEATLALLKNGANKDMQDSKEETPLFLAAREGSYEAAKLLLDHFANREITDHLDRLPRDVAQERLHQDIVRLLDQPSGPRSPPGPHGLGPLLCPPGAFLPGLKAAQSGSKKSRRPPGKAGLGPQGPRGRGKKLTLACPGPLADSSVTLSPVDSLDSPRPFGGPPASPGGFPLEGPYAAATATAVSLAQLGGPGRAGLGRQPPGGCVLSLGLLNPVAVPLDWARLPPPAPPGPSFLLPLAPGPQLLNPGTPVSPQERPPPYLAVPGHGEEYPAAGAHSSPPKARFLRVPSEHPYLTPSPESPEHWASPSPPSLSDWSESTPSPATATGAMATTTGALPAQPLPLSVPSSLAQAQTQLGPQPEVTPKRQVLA

Consider `C[C@@H](OCc1ccccc1)C1NC(=O)[C@@]23C(=O)N[C@@H](Cc4ccccc4)C2[C@H](C)[C@@]2(C)O[C@H]2C3/C=C/C/C=C\CNC(=O)[C@H](Cc2ccccc2)NC1=O` (stereo not given in full), for which the composite z-score in [1] was -0.497; in assay [2] it was -0.0147; in assay [3], -0.199; in [4], 0.709; in [5] it was -0.284; in [6] it was -0.239. Besides, the composite z-score is 0.438 in assay [7]; -0.128 in assay [9]; 0.103 in [10]; 0.448 in [11]; 0.956 in assay [15]; -0.23 in assay [17]. Also, the results for the composite z-score in assay [18], in [19] and in assay [20] were 0.762, 0.655 and -0.0257, respectively. Moreover, the z-score is 3.33 (inactive) in assay [8]; -0.712 (inactive) in assay [12]; -0.985 (inactive) in [13]; -0.0389 (inactive) in [14]; 1.29 (inactive) in assay [16].
In the case of `CCOC(=O)C1=CC[C@@H](c2ccccc2)N(S(=O)(=O)C[Si](C)(C)C)[C@H]1c1ccccc1`, the composite z-score in [1] is -0.267; in [2], 0.505; in [3], -0.0181; in [4] it was 0.389; in assay [5], 1.25; in assay [6], 0.652. For the same compound, the composite z-score in assay [7] is 0.924; in assay [9], 1.25; in [10] it was -0.123; in assay [11], 1.08; in assay [15], 2.26; in assay [17], 0.138. Further, the composite z-score in [18] turned out to be 0.291; in [19], 1.09; in [20] it was 0.154. In addition, the z-score is -2.47 (inactive) in assay [8]; -0.514 (inactive) in assay [12]; 0.984 (inactive) in [13]; 0.416 (inactive) in assay [14]; -0.453 (inactive) in [16].
Take `CC(C)CNC(=O)[C@@H]1c2ccccc2C(=O)N(C2Cc3ccccc3C2)[C@H]1c1ccc(CO)cc1`: the composite z-score in assay [1] was 0.192; in assay [2] it was -0.372; in [3] it was -0.0737; in assay [4] it was 0.261; in assay [5], -0.51; in assay [6], 1.29. The composite z-score is 1.39 in assay [7]; -0.316 in assay [9]; -0.166 in assay [10]; 0.962 in assay [11]; 2.59 in [15]; 0.159 in assay [17]. Further, the composite z-score in assay [18] is -0.646; in assay [19], -0.145; in assay [20], -0.311. Further, the z-score is -1.56 (inactive) in [8]; -0.226 (inactive) in assay [12]; -0.59 (inactive) in assay [13]; -0.434 (inactive) in assay [14]; 2.01 (inactive) in assay [16].
On to `COCCCNC(=O)[C@@]1(Sc2ccc(C)cc2)CC(=O)N(C2CCCCC2)[C@@H]1c1ccc(CO)cc1I`, for which the composite z-score in assay [1] was -0.364; in [2], 0.657; in [3], 0.0442; in assay [4], 0.655; in assay [5] it was 1.02; in [6], 1.56. Also, the composite z-score in assay [7] is 1.26; in [9], 0.505; in assay [10], 0.176; in assay [11] it was 1.54; in assay [15] it was 2.81; in [17] it was -0.0333. Further, the composite z-score in assay [18] stood at 0.451; in assay [19], 1.04; in [20], 0.0944. Further, the z-score in assay [8] is -3.63 (inactive); in assay [12] it was -1.9 (inactive); in assay [13], -0.128 (inactive); in [14], 0.0267 (inactive); in assay [16] it was 0.331 (inactive).
As to `NCCCC[C@@H]1NC(=O)[C@H]2C[C@@H](C(=O)NCc3ccc(F)cc3)[C@@H](c3ccc(O)cc3)N2C1=O`, the composite z-score was found to be 1.85 in assay [1]; 0.0239 in assay [2]; 0.113 in [3]; 0.492 in assay [4]; 0.531 in [5]; 2.12 in [6]. For the same compound, the composite z-score in assay [7] is 1.3; in assay [9], 1.75; in assay [10] it was 0.0947; in assay [11], 1.3; in assay [15], 3.3; in [17] it was 0.726. The composite z-score in [18] turned out to be 1.09; in [19], 0.997; in [20] it was 0.149. Besides, the z-score in assay [8] is 5.15 (inactive); in assay [12], 0.804 (inactive); in [13] it was 0.368 (inactive); in [14], 0.656 (inactive); in [16], -0.656 (inactive).
